{"source": "the supplement of paper PMC9948646", "note": "Values without a mark were called inactive."}
{"test_system": "gramicidin D channels in DC22:1PC lipid vesicles (bilayer-modifying potency)", "assay": "initial Tl+ fluorescence quench rate relative to no-drug control (NormRate, gramicidin monomer-dimer shift) (ratio (fold of control)); higher = stronger bilayer-modifying effect (equilibrium shifted toward conducting dimers), active = 1.5 or more", "conditions": "10 µM; lipid concentration 50 µM; temperature: 25 °C", "experimental": "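Stopped-flow fluorescence quench assay: ANTS-loaded DC22:1PC large unilamellar vesicles doped with gramicidin D (1:2000), 50 µM lipid, equilibrated 10 min with 10 µM drug (0.1% DMSO), mixed with Tl+ quench buffer at 25°C. Initial quench rate (Tl+ influx) was fitted with a modified stretched exponential and normalised to the no-drug control rate (NormRate); duplicates from two independent LUV preparations (triplicates for 7 drugs).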"}
{"smiles": "CCOC(=O)c1cc(-c2csc(Nc3c(C)cc(C)cc3C)n2)on1", "initial Tl+ fluorescence quench rate": 1.15}
{"smiles": "Cc1nnc(NC(=O)c2cn(-c3ccccc3)nc2-c2ccccc2C)o1", "initial Tl+ fluorescence quench rate": 1.02}
{"smiles": "NS(=O)(=O)c1cncc(-c2ccc3nccc(-c4cn[nH]c4)c3n2)c1", "initial Tl+ fluorescence quench rate": 1.18}
{"smiles": "C[C@@H](c1cc(Cl)cc(Cl)c1)N(C)c1ncc2c(N)nc(N)nc2n1", "initial Tl+ fluorescence quench rate": "2.71 (active)"}
{"smiles": "CCOC(=O)c1c(NC(=O)c2c(F)c(F)c(F)c(F)c2F)sc(C(N)=O)c1C", "initial Tl+ fluorescence quench rate": 1.41}
{"smiles": "Cc1ccc(NC(=O)c2nc[nH]c2C(=O)Nc2nc3ccccc3[nH]2)c(C)c1", "initial Tl+ fluorescence quench rate": "1.88 (active)"}
{"smiles": "O=C(c1ccc(NCCO)cc1)[C@H]1C[C@H]1c1ccc(Cl)cc1", "initial Tl+ fluorescence quench rate": "3.55 (active)"}
{"smiles": "CC(=O)NC[C@H]1CN(c2ccc(N3CCSCC3)c(F)c2)C(=O)O1", "initial Tl+ fluorescence quench rate": 1.09}
{"smiles": "NCCN(C(=O)c1ccc(Cl)cc1Cl)c1ccc(OCc2ccc(Cl)cc2)cc1", "initial Tl+ fluorescence quench rate": "5.93 (active)"}
{"smiles": "c1coc(CNc2nc(N3CCCCC3)nc3ccccc23)c1", "initial Tl+ fluorescence quench rate": 1.02}
{"smiles": "COc1cccc(-n2nnnc2S(=O)(=O)Cc2ccccc2)c1", "initial Tl+ fluorescence quench rate": 1.07}
{"smiles": "CC(C)/N=c1\\cc2n(-c3ccc(Cl)cc3)c3ccccc3nc-2cc1Nc1ccc(Cl)cc1", "initial Tl+ fluorescence quench rate": "5.63 (active)"}
{"smiles": "N#Cc1ccc(-c2ccc(OCC(N)=O)cc2)cc1", "initial Tl+ fluorescence quench rate": 1.06}
{"smiles": "Cc1cc2ccccc2n1CC(=O)N1C[C@@H](C(=O)N2CCCCC2)Oc2ccccc21", "initial Tl+ fluorescence quench rate": "1.72 (active)"}
{"smiles": "FC(F)(F)c1cccc(-c2nc3c(NCc4ccncc4)nccc3[nH]2)c1", "initial Tl+ fluorescence quench rate": "1.76 (active)"}
